# Laboratory results as given in PMC12864922, “TDP-43 directly inhibits mRNA accumulation in neurites through modulation of mRNA stability”.
# The full ranking holds about 9,900 sequences; the median of “r (bound/input frequency ratio)” is about 0.7, and the highest 2% start at about 6.5. What follows is part of a selection rich in the highest values, with near analogues and random picks from the rest.
# B1: ENSMUSG00000004113.485|Cacna1b (ssRNA)
# RNA: GGGAGUUCUACAGUCCGACGAUCGCUUCGAUAUCCGCAUGCUACCUUUGACUAGUUUGCUGCCUGAAUAAUAUUUACAAACUAAACUUUGGAUUCUGCUCUUGUUUCUACAAUGAUUUUUUGUAUAAAGCAAAGUCCUUGGAUUAAAUAAAAACAACCCAAAAAAAAAAUCAAAAUCAAAACCCAGGAUGCAACUGGGUGAUACCUGAGGACAGUGUGUCUCAGUGCGUCGGUGGAGAGGGUAUACUGCCAGGAGAGCUCAAGAAAAAUUGAGAACUUCAGCAAAGUGCCUGUGAGCACUUGGCUCUUGCGGUCGCACUAGUGUGGAAUUCUCGGGUGUCAAGG
# B2: ENSMUSG00000035202.103|Lars2|4:8 (ssRNA)
# RNA: GGGAGUUCUACAGUCCGACGAUCGCUUCGAUAUCCGCAUGCUAGCUACACACUCCAGUGUCUUUUACCAUCACAGGCCCUGGCUCUGUGCUACCUCCCUAGAAUACCUGUGGUUCAUCACCUUCAGCUCACACUCCAUUCAGACAAUGCUCACUUAGGCCUACAAGCAAGGGAGAGGCUUAAGCACAAGGUCUUUAAGCUUGAUACUGUGCCUGGUCUCAAUGCCUAGAAAUUCCAACUUAACUGUCGCUAUCAUAAAGGAUUUUAAAUUUUUUUACAAGUGAGAACCUAGCAUGUCAAGGUCCUCUUGCGGUCGCACUAGUGUGGAAUUCUCGGGUGUCAAGG
# B3: ENSMUSG00000022095.199|Fam160b2 (ssRNA)
# RNA: GGGAGUUCUACAGUCCGACGAUCGCUUCGAUAUCCGCAUGCUACCCAUGCCACCUCUCGAAGCCGGGCACAGGUUGCCAGGAGGUGACAUGAAAGAGGAGGAAACUCCAUGACCUCUACAUCCCCCGCAGUCCUCCCAGCGGGGGAGGACUUCUCUGCUGCUCCGAAGAACAUCAUGCACUCCUGUGUGUGUGUGUGAGUGUGUGUGUGUGUGUGUGUGUGUGUGUGUGUGUAUGUGUGUGUAUAUGUGUGUGUGUGUGUGUAUGUGUGUGUGUGUGUGUGAGUGAGUGUGUGUGUGUGUGUGCUCUUGCGGUCGCACUAGUGUGGAAUUCUCGGGUGUCAAGG
# B4: ENSMUSG00000022095.202|Fam160b2 (ssRNA)
# RNA: GGGAGUUCUACAGUCCGACGAUCGCUUCGAUAUCCGCAUGCUAGCCGGGCACAGGUUGCCAGGAGGUGACAUGAAAGAGGAGGAAACUCCAUGACCUCUACAUCCCCCGCAGUCCUCCCAGCGGGGGAGGACUUCUCUGCUGCUCCGAAGAACAUCAUGCACUCCUGUGUGUGUGUGUGAGUGUGUGUGUGUGUGUGUGUGUGUGUGUGUGUGUAUGUGUGUGUAUAUGUGUGUGUGUGUGUGUAUGUGUGUGUGUGUGUGUGAGUGAGUGUGUGUGUGUGUGUGUGUGUGUGAGUGUGUGUGCUCUUGCGGUCGCACUAGUGUGGAAUUCUCGGGUGUCAAGG
# B5: ENSMUSG00000022095.200|Fam160b2 (ssRNA)
# RNA: GGGAGUUCUACAGUCCGACGAUCGCUUCGAUAUCCGCAUGCUACCACCUCUCGAAGCCGGGCACAGGUUGCCAGGAGGUGACAUGAAAGAGGAGGAAACUCCAUGACCUCUACAUCCCCCGCAGUCCUCCCAGCGGGGGAGGACUUCUCUGCUGCUCCGAAGAACAUCAUGCACUCCUGUGUGUGUGUGUGAGUGUGUGUGUGUGUGUGUGUGUGUGUGUGUGUGUAUGUGUGUGUAUAUGUGUGUGUGUGUGUGUAUGUGUGUGUGUGUGUGUGAGUGAGUGUGUGUGUGUGUGUGUGUGUGCUCUUGCGGUCGCACUAGUGUGGAAUUCUCGGGUGUCAAGG
# B6: ENSMUSG00000032194.22|Kank2 (ssRNA)
# RNA: GGGAGUUCUACAGUCCGACGAUCGCUUCGAUAUCCGCAUGCUAUCCCUCUGUCCCAUUCUGCCUCGGCAUUCCUCAGCCCCUGAACUUCCCUGAGGGAGCCCUGACAUCUACCAGGCUCAAGCUCCUGGAAGCCUUUCCCAGCACCCUGGGUUCAAAGCCAGAAAGCCAAGCUACAUUCUCCUCCCAGUUGGCACCAGUUGACAACGCCUUGGGUGUGGGUUUCUUGUAAAGAACAUAGAGAACAAUCAGCCGGCAAUUAUGGGAGGAGGAAGGGGGGGCAAGAAGAGAAAAUACUGUAUUCUCUCUUGCGGUCGCACUAGUGUGGAAUUCUCGGGUGUCAAGG
# B7: ENSMUSG00000035202.148|Lars2 (ssRNA)
# RNA: GGGAGUUCUACAGUCCGACGAUCGCUUCGAUAUCCGCAUGCUAUCUCCAACACGAAAAAAGCAAGGCAACUCUACCAAAGAAACUAAUUACAUACUUGUAUUCCCAAUAUGUGAGAAGCUGAGGAAGGAGGAUCAUGAGUUUAAAGCCAUCCUUGGUUACAUGAGACUCUUGUCUCAAAGAACUACCAGGGAUCCUAAUGGACAACAAAGGUUGAAAACCAUUGAAUUAAUAAAUGUUGUGAACCAUAAUUUCUACCCAGUCCUUCUUCCUUCAUUUUCAUCUCAUCUGGGAUAAGUUUAGCCCUCUUGCGGUCGCACUAGUGUGGAAUUCUCGGGUGUCAAGG
# B8: ENSMUSG00000043670.75|Diras1 (ssRNA)
# RNA: GGGAGUUCUACAGUCCGACGAUCGCUUCGAUAUCCGCAUGCUAUUUGAUCCCUGUGGAUCUGAAAACAGGGACCUGGCUAAGGAACUGCUCAUCCCAGUCAGGCCCAGAGAGGUUACCUUGCCUCUCCAUCUCUGUCCCUGUGUGCCCAGCCAUGCCCACUGUCCCUGUCCCUCACAUUCUAUCACUGUGACCUCUGGGGAGUGCCCAUUGACCUCAUCUUCCUUCACUAAUAUCUUAUUUCUUUCACCUGAUCCUGUCCUUUCCCCGUGACCUCUGACCUGUGGCCUUCCCUGGGUCCAGAACUCUUGCGGUCGCACUAGUGUGGAAUUCUCGGGUGUCAAGG
# B9: ENSMUSG00000058297.201|Spock2 (ssRNA)
# RNA: GGGAGUUCUACAGUCCGACGAUCGCUUCGAUAUCCGCAUGCUAAGGAAAUGGUUCCCUCUUGCCCCGACCAAUAGAAGGGCGUGUCCCCGAGACCCUUGUGAGGAACCACGGGGAGCUGUGACUUCCUGUGCCCAGAAGGUCCUGGAGGAGAGGCCCCAAAGCCUUAGUCCUCUCAGCCAUGACUUUCCUCUGUCUCAAGGGUCCCCAAGAUGGCCCUAGAAGAACCAUGCCCCAGACUCUAUUUAAAGCCCUAUAGCAUAUAUGAAUAGAGAACGGUGUAUCUAUCAGAGGGGACCACACUGCUCUUGCGGUCGCACUAGUGUGGAAUUCUCGGGUGUCAAGG
# Target: TDP-43 (Homo sapiens, UniProt Q13148 1-414)
# Experiment: RNA Bind-n-Seq with designed 260-mer pool; 25 mM Tris-HCl, 150 mM KCl, 3 mM MgCl2, BSA (printed 500 mg/mL), 20 units/mL SUPERase IN; pH not stated; 500 nM RNA pool, 1 h, 4 C; TDP-43 5, 50, 500 nM; high values mean tight binding
# Details: protein: recombinant; tags: SBP (GST cleaved off with PreScission; pGEX-GST-SBP)
# How it was run: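 Binding (R) is the ratio of each oligo's mapped-read-normalized abundance in the bound fraction to its abundance in the input. To obtain it, SBP-tagged recombinant TDP-43 (5, 50 or 500 nM) on streptavidin beads was incubated with 500 nM of an in vitro-transcribed 260-nt 3′ UTR oligo pool for 1 h at 4 °C in 25 mM Tris-HCl, 150 mM KCl, 3 mM MgCl2, BSA and SUPERase IN. The RNA retained after washing was released with biotin, then reverse transcribed, amplified by PCR and sequenced.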
# Chain of TDP-43 (Q13148 whole entry): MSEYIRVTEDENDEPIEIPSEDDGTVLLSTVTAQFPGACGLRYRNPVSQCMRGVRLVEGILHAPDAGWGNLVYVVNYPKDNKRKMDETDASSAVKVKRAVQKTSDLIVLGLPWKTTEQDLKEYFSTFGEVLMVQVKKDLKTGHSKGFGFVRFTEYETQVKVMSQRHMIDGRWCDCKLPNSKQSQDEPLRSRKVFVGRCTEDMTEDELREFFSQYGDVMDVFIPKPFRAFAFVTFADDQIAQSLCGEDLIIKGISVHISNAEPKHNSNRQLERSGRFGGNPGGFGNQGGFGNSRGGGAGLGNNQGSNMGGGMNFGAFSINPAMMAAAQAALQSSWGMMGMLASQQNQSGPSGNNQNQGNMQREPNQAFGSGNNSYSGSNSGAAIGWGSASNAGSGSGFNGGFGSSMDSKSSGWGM
row,Binder,binding signal
1,B1,0.542 R (bound/input frequency ratio)
2,B2,0.427 R (bound/input frequency ratio)
3,B3,8.67 R (bound/input frequency ratio)
4,B4,7.21 R (bound/input frequency ratio)
5,B5,7.08 R (bound/input frequency ratio)
6,B6,0.911 R (bound/input frequency ratio)
7,B7,0.0673 R (bound/input frequency ratio)
8,B8,2.09 R (bound/input frequency ratio)
9,B9,0.372 R (bound/input frequency ratio)
